Values joined by “and” are separate entries in the source; they are usually repeats but may differ in a detail not shown here. Identical values can stand only once. Some compounds were tested as several samples or in several runs, with calls that do not always agree. Active and inactive are the calls of the source. The calls were made as follows: active = hit-call score of the fitted dose curve at least 0.9, where 1 is the maximum; inactive = score below 0.9.
Each molecule was assayed on Plasminogen activator inhibitor-1 (PAI1), SERPINE1 (gene 5054) (assay: BSK_CASM3C_PAI1: BioMAP Diversity Plus: CASM3C Assay for Plasminogen activator inhibitor-1 (PAI1) Biomarker Activity (AID 2284284;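 also: PAI-1 protein level measured by ELISA 24 h after dosing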)). Conditions: primary human coronary artery smooth muscle cells.

SMILES | outcome | AC50
O=C(CC(=O)C(F)(F)C(F)(F)C(F)(F)F)c1cccs1 | inactive | –
O=P(O)(O)CCC(F)(F)C(F)(F)C(F)(F)C(F)(F)C(F)(F)C(F)(F)C(F)(F)C(F)(F)F | inactive | –
O=C(O)C(F)(F)OC(F)(F)C(F)(F)OC(F)(F)C(F)(F)OC(F)(F)C(F)(F)C(F)(F)C(F)(F)F | inactive | –
C=CC(=O)OCCC(F)(F)C(F)(F)C(F)(F)C(F)(F)C(F)(F)C(F)(F)C(F)(F)C(F)(F)F | inactive | –
Oc1ccc(Cc2ccccc2O)cc1 | inactive | –
O=S(=O)(O)C(F)(F)C(F)(F)C(F)(F)C(F)(F)C(F)(F)C(F)(F)C(F)(F)C(F)(F)C(F)(F)C(F)(F)F | inactive | –
OCC(F)(F)C(F)(F)C(F)(F)C(F)(F)C(F)(F)C(F)(F)C(F)(F)C(F)(F)C(F)(F)C(F)(F)C(F)(F)F | inactive | –
Oc1c(Cl)cc(Cl)cc1Sc1cc(Cl)cc(Cl)c1O | inactive | 18.3 µM (active)
O=C(O)CCC(F)(F)C(F)(F)C(F)(F)C(F)(F)C(F)(F)C(F)(F)F | inactive | –
O=C1NS(=O)(=O)c2ccccc21 | inactive | –
CN(Cc1cnc2nc(N)nc(N)c2n1)c1ccc(C(=O)N[C@@H](CCC(=O)O)C(=O)O)cc1 | inactive | –
O=P(O)(O)CCC(F)(F)C(F)(F)C(F)(F)C(F)(F)C(F)(F)C(F)(F)F | inactive | –
CN(CCO)S(=O)(=O)C(F)(F)C(F)(F)C(F)(F)C(F)(F)C(F)(F)C(F)(F)C(F)(F)C(F)(F)F | inactive | –
O=C(O)CCC(F)(F)C(F)(F)C(F)(F)C(F)(F)C(F)(F)F | inactive | –
CCCCCCCCCCCC | inactive | –

Each molecule was assayed on Monocyte Chemoattractant Protein-1 (MCP1), CCL2 (gene 6347) (assay: BSK_hDFCGF_MCP1: BioMAP Diversity Plus: hDFCGF Assay for Monocyte Chemoattractant Protein-1 (MCP1) Biomarker Activity (AID 2284285)). Conditions: primary human foreskin fibroblasts.
Procedure, shortened: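 MCP-1 ELISA readout was taken 24 hours after dosing primary human dermal fibroblasts in the hDFCGF system, with DMSO as baseline. Parallel sulforhodamine B staining of total protein tracked overt cytotoxicity.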

SMILES | outcome | AC50
O=C(CC(=O)C(F)(F)C(F)(F)C(F)(F)F)c1cccs1 | inactive | –
O=P(O)(O)CCC(F)(F)C(F)(F)C(F)(F)C(F)(F)C(F)(F)C(F)(F)C(F)(F)C(F)(F)F | inactive | –
O=C(O)C(F)(F)OC(F)(F)C(F)(F)OC(F)(F)C(F)(F)OC(F)(F)C(F)(F)C(F)(F)C(F)(F)F | – | 8.5 µM (active) and 8.66 µM (active)
C=CC(=O)OCCC(F)(F)C(F)(F)C(F)(F)C(F)(F)C(F)(F)C(F)(F)C(F)(F)C(F)(F)F | inactive | 7.29 µM (active)
Oc1ccc(Cc2ccccc2O)cc1 | inactive | –
O=S(=O)(O)C(F)(F)C(F)(F)C(F)(F)C(F)(F)C(F)(F)C(F)(F)C(F)(F)C(F)(F)C(F)(F)C(F)(F)F | inactive | 10.3 µM (active)
OCC(F)(F)C(F)(F)C(F)(F)C(F)(F)C(F)(F)C(F)(F)C(F)(F)C(F)(F)C(F)(F)C(F)(F)C(F)(F)F | inactive | –
Oc1c(Cl)cc(Cl)cc1Sc1cc(Cl)cc(Cl)c1O | – | 2.54 µM (active) and 3.14 µM (active)
O=C(O)CCC(F)(F)C(F)(F)C(F)(F)C(F)(F)C(F)(F)C(F)(F)F | inactive | –
O=C1NS(=O)(=O)c2ccccc21 | inactive | –
CN(Cc1cnc2nc(N)nc(N)c2n1)c1ccc(C(=O)N[C@@H](CCC(=O)O)C(=O)O)cc1 | inactive | 0.607 µM (active)
O=P(O)(O)CCC(F)(F)C(F)(F)C(F)(F)C(F)(F)C(F)(F)C(F)(F)F | inactive | –
CN(CCO)S(=O)(=O)C(F)(F)C(F)(F)C(F)(F)C(F)(F)C(F)(F)C(F)(F)C(F)(F)C(F)(F)F | inactive | 0.0742 µM (active)
O=C(O)CCC(F)(F)C(F)(F)C(F)(F)C(F)(F)C(F)(F)F | inactive | –
CCCCCCCCCCCC | – | 11.1 µM (active) and 7.93 µM (active)

Source: PubChem BioAssay (EPA / NIEHS)
